BRCT PPI green: blocks human BRCA1 BRCT binding to phosphopeptide, green readout. P38398. AID 875. BRCA1 BRCT-phosphopeptide binding, green fluorescence polarization. Potency, µM (highest dose often 76.9 µM), without a hit: at the top dose activity change, negative = inhibition, most hits filed as inhibitors. actives 0.05% (n = 75,000);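 further: potency means the concentration at half of the fitted maximal effect; plate controls were peptide without protein for full effect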
Target sequence (P38398 whole entry, looked up): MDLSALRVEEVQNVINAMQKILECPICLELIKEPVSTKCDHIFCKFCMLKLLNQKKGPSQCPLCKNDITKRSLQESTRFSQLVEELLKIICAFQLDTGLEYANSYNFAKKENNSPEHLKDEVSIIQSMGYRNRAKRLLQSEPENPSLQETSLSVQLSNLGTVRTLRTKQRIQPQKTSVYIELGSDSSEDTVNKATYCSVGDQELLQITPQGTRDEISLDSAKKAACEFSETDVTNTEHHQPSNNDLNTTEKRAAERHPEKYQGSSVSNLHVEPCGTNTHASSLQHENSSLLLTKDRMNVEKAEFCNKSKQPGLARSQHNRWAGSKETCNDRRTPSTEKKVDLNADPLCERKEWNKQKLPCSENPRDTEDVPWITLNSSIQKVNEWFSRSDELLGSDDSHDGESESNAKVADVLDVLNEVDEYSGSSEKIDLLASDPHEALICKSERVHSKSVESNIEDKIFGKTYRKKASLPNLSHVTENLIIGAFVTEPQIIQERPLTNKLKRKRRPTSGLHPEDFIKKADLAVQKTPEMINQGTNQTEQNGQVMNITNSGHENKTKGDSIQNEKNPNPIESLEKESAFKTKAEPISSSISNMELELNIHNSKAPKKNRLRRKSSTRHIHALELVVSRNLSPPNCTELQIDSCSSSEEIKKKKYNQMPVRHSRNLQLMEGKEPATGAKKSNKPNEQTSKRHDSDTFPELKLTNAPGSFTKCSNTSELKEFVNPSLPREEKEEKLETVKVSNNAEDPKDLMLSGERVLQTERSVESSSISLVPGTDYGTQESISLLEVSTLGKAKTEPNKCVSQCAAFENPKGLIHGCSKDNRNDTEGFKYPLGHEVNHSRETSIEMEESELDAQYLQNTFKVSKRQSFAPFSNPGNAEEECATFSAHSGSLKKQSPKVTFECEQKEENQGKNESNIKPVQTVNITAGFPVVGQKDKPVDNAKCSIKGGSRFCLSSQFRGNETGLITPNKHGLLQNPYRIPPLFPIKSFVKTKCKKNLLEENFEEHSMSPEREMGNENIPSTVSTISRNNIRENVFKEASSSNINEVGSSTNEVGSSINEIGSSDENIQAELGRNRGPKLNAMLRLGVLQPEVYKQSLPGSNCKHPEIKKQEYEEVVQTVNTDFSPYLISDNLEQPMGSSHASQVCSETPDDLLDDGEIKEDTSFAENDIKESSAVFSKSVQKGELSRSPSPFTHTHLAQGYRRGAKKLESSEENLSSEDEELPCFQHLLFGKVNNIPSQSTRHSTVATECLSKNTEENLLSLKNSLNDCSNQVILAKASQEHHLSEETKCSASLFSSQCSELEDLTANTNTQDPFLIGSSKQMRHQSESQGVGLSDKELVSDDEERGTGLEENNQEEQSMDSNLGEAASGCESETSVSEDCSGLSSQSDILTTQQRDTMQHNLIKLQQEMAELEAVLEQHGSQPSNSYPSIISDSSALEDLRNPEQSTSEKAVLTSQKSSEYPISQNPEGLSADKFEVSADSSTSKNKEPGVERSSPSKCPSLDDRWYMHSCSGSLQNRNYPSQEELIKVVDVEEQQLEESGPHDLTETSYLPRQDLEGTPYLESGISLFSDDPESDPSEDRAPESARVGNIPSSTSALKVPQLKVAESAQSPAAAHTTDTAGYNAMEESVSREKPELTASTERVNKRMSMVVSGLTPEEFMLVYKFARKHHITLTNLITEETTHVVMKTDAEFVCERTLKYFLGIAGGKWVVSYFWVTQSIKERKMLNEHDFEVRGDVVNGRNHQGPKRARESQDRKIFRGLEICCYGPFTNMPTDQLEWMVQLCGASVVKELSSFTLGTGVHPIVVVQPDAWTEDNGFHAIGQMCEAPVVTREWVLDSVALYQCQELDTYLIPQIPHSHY
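Compounds were incubated for 12 min at room temperature with a complex of 100 nM fluorescein-tagged pBACH1 decapeptide and 250 nM His-tagged BRCT protein. Buffer was phosphate pH 7.3 with EDTA, DTT and Tween 20. Disruption of binding lowers the polarization signal.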
BRCT inh red: BRCT-phosphoprotein interaction inhibition (red fluorophore); BRCT-phosphopeptide binding, red fluorescence polarization; Potency, µM (highest dose often 76.9 µM), for inactives: at the top dose activity change, negative = inhibition, hits mostly inhibitors; actives 0.03% (n = 75,000); further: on the % scale 0 is the no-effect control and ±100 the full control effect
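Rhodamine-labelled pBACH1 10-mer (100 nM) bound to BRCT domain (100 nM) at pH 7.3; compounds incubated 12 min room temperature, polarization read. Free peptide defines full inhibition; unlabelled decapeptide titrated as control.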
YjeE inh: displaces an ADP probe from E. coli YjeE (TsaE) | purified YjeE enzyme, qHTS inhibition assay | Potency, µM | actives 0.05% (n = 71,000) | P0AF67
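Fluorescence polarization of a BODIPY Texas Red–ADP probe (2 uM) bound to purified YjeE (10 uM) was read after 15 min room-temperature incubation with compounds. Loss of polarization marks inhibitors; ADP serves as titrated control.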
GBA mod: modulators of human glucocerebrosidase. Potency, µM. purified enzyme, resorufin glucoside fluorescence (screen aimed at inhibitors), 20 min. actives 1.1% (n = 48,000). P04062; in the data active means potency below about 15 µM; inconclusive means mostly about 16 µM to 33 µM;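 further: potency means the concentration at half of the fitted maximal effect; the screen sought inhibitors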
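Wild-type enzyme at 0.2 nM final in 50mM citric acid/KH2PO4, 10mM sodium taurocholate, 0.01% tween-20, pH 5.9, with resorufin beta-D-glucopyranoside at 30 uM final. Compounds titrated, 20 min at RT, red fluorescence read; AC50 from titration.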
Hsp90 Hop PPI: changes Hsp90-Hop TPR2A binding signal, up or down; AlphaScreen TPR2A-His6 binding biotin-Hsp90 C-terminal peptide; actives 0.44% (n = 71,000); AID 595; Potency, µM (doses to about 57 µM), without a hit: at the highest dose activity change, negative = inhibition; active means well fitted curve in either direction with a large enough effect; inconclusive means small, poorly fitted or top-dose-only effect, or another doubt; further: potency means the concentration at half of the fitted maximal effect; on the % scale 0 is the no-effect control and ±100 the full control effect
Pol III holo inh: DNA polymerase III holoenzyme inhibition | reconstituted DNA polymerase III holoenzyme replication, biochemical | Potency, µM (titrated, usually from 57.1 µM), without a hit: top-dose activity change, negative = inhibition | actives 0.25% (n = 71,000) | AID 603; further: potency means the concentration at half of the fitted maximal effect; on the % scale 0 is the no-effect control and ±100 the full control effect
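Reconstituted *E. coli* holoenzyme (0.35 nM Pol III, 1 nM beta, 154 nM SSB, 2 nM primase) was preincubated with compound for 15 min at RT. Synthesis on 1.4 nM ssM13Gori ran 35 min, then was stopped with PicoGreen/EDTA and read as dsDNA fluorescence.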
* = called active by the depositor; i = inactive; u = inconclusive; x = not tested or not shown; ! = not active in a repeat; [ ] = remark or other dose. The list is not random: actives were taken first. Their share in the collection is about 1.2%. Unless noted, the call rests on the fitted dose curve; in most records, active means well fitted curve in the direction sought with a large enough effect; inconclusive means small, poorly fitted or top-dose-only effect, or another doubt; inactive means no such curve, though single readings can be large; an effect the other way counts as inactive or inconclusive.

SMILES	BRCT PPI green	BRCT inh red	YjeE inh	GBA mod	Hsp90 Hop PPI	Pol III holo inh
CN(C)c1ncc2nc(-c3ccccc3)c(=O)n(C3CC3)c2n1	-9%	-1%	i	x	20µM*	-11%
O=C(Cc1ccc(Cl)cc1)Nc1ccc(-c2nnc(-c3ccco3)o2)cc1	2%	0%	i	x	-3%	20µM*
CCS(=O)(=O)N1CCC(C(=O)Nc2cc(Cl)ccc2O)CC1	2%	0%	i	14*	-3%	-2%
O=C(O)c1cccnc1SCC(=O)N1CCCCCC1	0%	0%	i	>77	-3%	-2%
O=C(O)c1cc(-c2ccco2)nc2ccc(Br)cc12	-2%	-3%	i	>77	-1%	25µM*
Cc1cc(NC(=O)c2ccc(NC(=O)C(C)Oc3ccccc3)cc2)no1 (stereo unspecified)	-2%	1%	i	1.9*	-3%	2%
N#CC1=C(N)SC(N)=C(C#N)C1c1ccoc1	3%	-7%	i	>77	-14%	u
CCOc1ccc(-c2nc(-c3ccccc3)no2)cc1OCC	0%	-2%	i	x	10%	0%
Cc1cccc(Nc2nc(N)nc(CN3CCN(c4ccc(F)cc4)CC3)n2)c1	-2%	2%	i	3.3*	u	4%
C=CCn1c(COc2cccc(C)c2)nnc1SCC(=O)NC(=O)NCc1ccco1	-3%	-1%	i	>77	-3%	5%
CN(C)CCCNC(=O)c1ccc(Cc2nc3ccccc3[nH]2)cc1	-2%	1%	x	x	x	x
CC1(C)Cc2ccccc2-c2nnc(-c3ccc(O)cc3)n21	-2%	0%	i	8.4*	-3%	-3%
C=C[C@@](C)(O)CC[C@H]1[C@]2(C)CCCC(C)(C)[C@H]2CC[C@]1(C)O	x	x	i	x	0%	-4%
CN(C)c1ccc2nc3c(C(=O)O)cc(=O)c(O)c-3oc2c1	-2%[15.4 µM]	-2%[15.4 µM]	i	x	-20%[11 µM]	3.2µM*
CCN(CC)CCC[C@H](C)Nc1c2ccc(Cl)cc2nc2ccc(OC)cc12	u	-1%[34.4 µM]	i	x	2%[26 µM]	32µM*!
COc1cc2c(cc1OC)Cc1cc(OC)c(OC)cc1Cc1cc(OC)c(OC)cc1C2	1%[3.08 µM]	0%	x	x	x	x
CC1=C(C#N)C(c2ccoc2)C(C(=O)OCc2ccccc2)=C(N)S1 (stereo unspecified)	3%	0%	i	12*	-11%	3%
O=C(NC1=NCCS1)NC12CC3CC(CC(C3)C1)C2	-2%	-1%	i	14*	-1%	3%
CCN1C(=O)[C@H]2[C@H]3[C@H](O)[C@H](O)C/C(=N/OCc4ccccc4)[C@@H]3CC[C@@H]2C1=O	-1%[15.4 µM]	1%[15.4 µM]	x	x	x	x
CN1CCN(S(=O)(=O)c2ccc(N3CCN(S(=O)(=O)/C=C/c4ccccc4)CC3)nc2)CC1	0%	1%	i	13*	1%	-3%
COc1ccc(C(O)c2nccn2Cc2ccccc2)cc1 (stereo unspecified)	-2%	-2%	i	>77	-3%	-2%
C[C@@H]1C[C@H](OC(=O)c2ccccc2O)CC(C)(C)C1	-2%[34.4 µM]	-2%[34.4 µM]	i	x	2%[26 µM]	-6%[25.6 µM]
COc1ccccc1-c1nc(C#N)c(N2CCC(Cc3ccccc3)CC2)o1	-1%	0%	i	>77	u	-1%
Cc1ccc2c(COn3nnc4ccc(S(=O)(=O)N(C)C)cc43)cc(=O)oc2c1C	-4%	-1%	i	11*	-2%	-6%
O=C(Nc1cccnc1)c1ccc(NC(=O)c2ccco2)cc1	-2%	0%	i	u	-1%	0%
SMILES	BRCT PPI green	BRCT inh red	YjeE inh	GBA mod	Hsp90 Hop PPI	Pol III holo inh
CC1=C(C(=O)O)N2C(=O)[C@@H](NC(=O)[C@@H](N)C3=CCC=CC3)[C@@H]2SC1	1%	-1%	i	x	-2%	-8%
CNc1nc(-c2c(C)noc2C)nc2ccccc12	-1%	-3%	i	x	1%	-7%
Cn1cccc1C(=O)OCc1cc(Cl)cc2c1OCOC2	-3%	2%	i	12*	8%	-1%
O=C(CCCCCn1c(=S)[nH]c2cc3c(cc2c1=O)OCO3)N1CCN(C2CCCCC2)CC1	0%	1%	i	0.9*	-6%	-1%
CCCCOc1ccc(C2C3CN(C(=O)OCC)CC=C3C(C#N)=C(N)C2(C#N)C#N)cc1OC (stereo unspecified)	8%	-1%	i	15*	-20%	1%
Clc1ccc(Cn2ncc3c(N4CCCCC4)ncnc32)c(Cl)c1	-2%	0%	i	11*	-1%	0%
Cc1cccc(NS(=O)(=O)c2ccc(C)c(C(=O)OCC(=O)Nc3cc(C)on3)c2)c1	-2%	-3%	i	11*	-2%	-2%
C=CCn1cnc2c(c1=O)c1nc3ccccc3nc1n2/N=C/c1cccc(OC)c1OC	-1%	0%	i	6.6*	-6%	-1%
Cc1cc2nn(-c3cccc4ccccc34)nc2cc1N	-2%	1%	i	>77	3%	-4%
Oc1c(CN2CCCCC2)cc(Br)c2cccnc12	-2%	-1%	i	>77	3.2µM*	-3%
Cc1ccc(S(=O)(=O)NCCc2ccncc2)cc1	-2%	-1%	i	x	-1%	2%
Clc1ccc(C(c2nnnn2C2CCCCC2)N(Cc2cccnc2)Cc2ccco2)cc1 (stereo unspecified)	2%	1%	i	13*	-1%	-7%
COCCn1nnnc1C(c1ccc(OC)c(OC)c1)N1CCN(c2nc3ccccc3s2)CC1 (stereo unspecified)	0%	-2%	i	6*	-3%	-3%
COc1cccc(/C=N/NC(=O)c2cc(-c3ccc(C)cc3)n[nH]2)c1O	20%	9%	x	x	x	x
FC(F)Sc1ccc(Nc2ncnc3nc[nH]c23)cc1	-1%	-1%	i	5.3*	-6%	0%
CCOC(=O)c1ccc(NC(=O)c2ccc3c(c2)OCO3)cc1	-2%	1%	i	>77	-1%	1%
C=CC(C)(C)c1[nH]c2ccccc2c1C1=C(O)C(=O)C(c2c[nH]c3c(CC=C(C)C)cccc23)=C(O)C1=O	-6%	-6%	100µM*	x	u	1.3µM*
Oc1ccc(Cc2nccc3cc(O)c(O)cc23)cc1O	-8%[15.4 µM]	1%[15.4 µM]	i	x	-7%[11 µM]	-28%[11.4 µM]
O=C(Cc1ccccc1)Nc1ccc(-c2nnc(-c3ccco3)o2)cc1	0%	-1%	i	>77	-5%	-3%
Nc1nc(N)c2[nH]cnc2n1 (tested in a mixture with another compound)	1%[15.4 µM]	-1%[15.4 µM]	i	x	-3%[11 µM]	2%[11.4 µM]
COc1ccccc1-c1nc(C#N)c(N2CCN(Cc3ccccc3)CC2)o1	1%	-3%	i	12*	u	5%
C#C[C@@]1(O)CC[C@H]2[C@H]3CCC4=Cc5oncc5C[C@]4(C)[C@@H]3CC[C@@]21C	x	x	i	x	-8%	0%

Screening results deposited in PubChem by National Center for Advancing Translational Sciences (NCATS).
